Our source for the Potency values is PubChem BioAssay AID1159524 (National Center for Advancing Translational Sciences (NCATS), 2015).

About 5,100 (1.2%) of roughly 410,000 compounds were called active. About 8% were inconclusive and are not listed. The call rests on the fitted dose curve; tested in HEK293T cells. What follows is part of a selection rich in actives, with near analogues and random picks from the rest. Where a call stands in place of a potency, no number is given.
Potency means the concentration at half of the fitted maximal effect.

The assay is described as follows: High Throughput Screening for Foot and Mouth Disease Virus Antivirals. Further: read-out not given here; nearly all actives have a fitted effect of over 45% in size. The settings on record: FMDV antiviral cell-based qHTS; series mostly up to 57.9 µM. (In general: Quantitative high-throughput screening tests each substance at several concentrations.)
As to `Cc1ccc(-c2nn(CC(C)(C)C)c3ncnc(N)c23)cc1`, the Potency result is “inactive”.
With `CCOc1ccccc1NC(=O)C1=C(C)Nc2ncnn2C1c1ccc(NC(C)=O)cc1` (centres undefined), the Potency result was “inactive”.
As for `Cc1ccc(C(=O)N/C(=C\c2ccco2)C(=O)NC2CCS(=O)(=O)C2)cc1` (centres undefined), the entry is “inactive”; as for `CCc1ccc(CNC(=O)C2CCN(c3nnc(C)c4c(C)n(-c5ccc(C)cc5)nc34)CC2)cc1`, “inactive”.
Turning to `Cc1cnc(CNc2cc(-c3c(C)noc3C)ncn2)cn1`, the Potency entry was “inactive”.
As for `C#CCN(C[C@@H]1[C@@H](OC(=O)NC2CC2)[C@@H](OC(=O)NC2CC2)Cn2c(=O)ccc(=O)n21)S(=O)(=O)c1ccc(C)cc1`, the figure is 20 µM (active); as for `COc1cccc(-c2nc(CS(=O)(=O)CC(=O)N3CCN(c4cc(C)ccc4C)CC3)c(C)o2)c1`, 20 µM (active).
The result for `CC(C)C(NS(=O)(=O)c1ccc(-c2ccc(Br)cc2)cc1)C(=O)O` (centres undefined) reads “inactive”; that for `COc1ccccc1CC(=O)Nc1ccc(S(=O)(=O)N2CCCC2)cc1`, “inactive”.
As for `Cc1oc(-c2cccc(NC(=O)c3ccccc3)c2)nc1CNC(=O)c1cnc2ccccn2c1=O`, the entry is “inactive”; as for `O=C(Nc1cc(-c2nc3ccccc3o2)ccc1Cl)c1cc([N+](=O)[O-])ccc1N1CCOCC1`, “inactive”; as for `OC[C@@H]1CN(Cc2cccs2)C[C@H](n2cnc3c(Nc4ccccc4)ncnc32)O1`, “inactive”.
With `COc1ccccc1CN1CC2(CCN(S(=O)(=O)c3ccccc3)CC2)C1`, the Potency result is “inactive”.
The result for `CCOc1ccc(N(CC)C(=O)c2noc3c2COc2ccc(C)cc2-3)cc1` reads “inactive”.
The result for `CC(=CCOc1ccc2ccc(=O)oc2c1)C1=CC(=O)C(C)(C)O1` reads 28.2 µM (active).
As to `O=C(NCC(c1ccc(Cl)cc1)N1CCOCC1)c1ccccc1F` (centres undefined), the Potency entry is “inactive”.
As to `CCN(CCCCOC(=O)c1ccc(OC)c(OC)c1)C(C)Cc1ccc(OC)cc1` (centres undefined), the Potency result was “inactive”.
As to `CCCN(CCC)CCCNC(=O)Cn1cc2c(n1)-c1c(oc(C(=O)N3CCCC3)c1C)CC2`, the Potency entry was “inactive”.
The result for `COc1cc(C(=O)NNC(=O)c2ccc(S(=O)(=O)N3CCCCC3)cc2)cc(OC)c1OC` reads “inactive”; that for `CC(=O)N1CCC(C(=O)Nc2nc(-c3ccccc3)ns2)CC1`, 2.82 µM (active); that for `CCC(C)C(=O)O[C@@H]1C[C@@]2(C)C(c3ccoc3)OC(=O)CC23OC2(C)O[C@@]14[C@@]1(C)C(CC(=O)OC)C5(C)CC1(O)C(O)(C5OC(=O)C1(C)OC1C)C(OC(C)=O)[C@@]34O2` (some centres undefined), “inactive”.
Turning to `CCCCn1c(=O)c2oc3ccccc3c2n(CC(=O)Nc2ccccc2OC)c1=O`, the Potency entry is “inactive”.
As for `CC(=O)OC1CCC2(O)CC1(C)CCC1C2CC1(C)C` (centres undefined), the entry is “inactive”.
In the case of `O=C(Nc1nc(-c2ccc3c(c2)OCO3)cs1)c1ccncc1`, the Potency was 15.8 µM (active).
As for `Cn1c(SCC(=O)N2CCCc3ccccc32)ncc(C(=O)Nc2ccc(F)cc2)c1=O`, the entry is “inactive”.
For `Cc1ccc(NC(=O)CN2c3ccccc3S(=O)(=O)c3ccccc32)cc1F`, the Potency entry is “inactive”.
The result for `C=CC(C1=CC(=O)C=CC1=O)c1ccc(O)cc1` (centres undefined) reads “inactive”; that for `COc1ccc(NC(=O)CN(C)C(=O)c2ccc(NC3CC3)c([N+](=O)[O-])c2)cc1`, “inactive”.
As for `Cc1ccc(-c2cn3cc(C)ccc3n2)cc1`, the figure is 8.91 µM (active); as for `Cc1ccc2oc(C(=O)Nc3ccc(S(=O)(=O)N4CCCCCC4)cc3)cc(=O)c2c1`, “inactive”.
As for `COc1cccc(NC(=S)C(C#N)=C2N(C)c3ccccc3N2C)c1`, the Potency result is “inactive”.
As for `CCOc1cccc(=NC2CCCCC2)c2c(C)[nH]c(C)c12`, the figure is 28.2 µM (active); as for `CC(C)c1cc(C(=O)N2CCOc3ccc(CN4CCC(Oc5cccnc5)CC4)cc3C2)n[nH]1`, “inactive”.
As for `Cc1ccc(-c2nc(S(=O)(=O)c3ccc(C)cc3)c(N3CCCCCC3)o2)cc1`, the entry is “inactive”.
As for `Cc1c(C(=O)Nc2cccc(Cl)c2)oc2ccc(S(=O)(=O)N3CCOCC3)cc12`, the entry is “inactive”.
Turning to `CN(C)CCc1c[nH]c2ccc(Cn3cncn3)cc12`, the Potency result is “inactive”.
As for `COc1ccc(NC(=O)Cn2c(=O)n(Cc3ccc(C(=O)NCc4ccccc4Cl)cc3)c(=O)c3ccccc32)cc1`, the entry is “inactive”; as for `CCc1nc2c(OCc3ccc(Cl)cc3Cl)cccn2c1N(C)C(=O)C(C)C`, 31.6 µM (active); as for `COc1ccc(NC(=O)N2CC3(CCN(C(=O)c4cccn4C)CC3)C2)cc1`, “inactive”.
Consider `Cc1ccc(OCC(=O)Nc2ccc(N3CCN(C(=O)c4ccco4)CC3)cc2)c(C)c1`, for which the Potency was 15.8 µM (active).
As for `O=C(OCC(=O)N1CCN(C(=O)c2ccco2)CC1)c1c(Cl)cccc1Cl`, the entry is “inactive”; as for `CN(NC(=O)c1ccccc1F)c1nc(C(F)(F)F)nc2ccccc12`, “inactive”; as for `CCOC(=O)c1cc2c(=O)n3ccccc3nc2n(CCCOC)c1=NC(=O)C(C)(C)Oc1ccc(Cl)cc1`, “inactive”.
The result for `COc1ccccc1CN(C)c1nnnn1-c1ccccc1` reads “inactive”.
As for `CCN1CCN(Cc2c(O)ccc3oc(C)c(C(=O)Nc4ccc(C)cc4C)c23)CC1`, the entry is “inactive”; as for `CC(C)OC(=O)c1ccc(NCc2cc(O)ccc2O)cc1Cl`, 8.91 µM (active).
As for `Cc1ccc(-n2nc(C)c3c(C)cc(=O)n(CC(=O)Nc4ccc(C(C)C)cc4)c32)cc1`, the Potency result is “inactive”.
The result for `COc1cc(Cl)c(C)cc1Nc1nnc(-n2nc(C)cc2C)c2ccccc12` reads “inactive”; that for `COc1cc2c(cc1O)C(SC)=NC(C)(C)C2`, 20 µM (active); that for `CC(=O)Nc1c(C)nn(-c2ccccc2)c1N1CCC(C(=O)Nc2cc(Cl)ccc2C)CC1`, “inactive”.
As for `COC(=O)CC1C(C)(C)C(OC(C)=O)C2CC3=C4CC(=O)OC(c5ccoc5)[C@]4(C)CCC3[C@@]1(C)C2=O` (some centres undefined), the entry is “inactive”.
The result for `CCOC(=O)N1CCC(N2CCOc3ccc(CN4CCC(O)(c5cccnc5)CC4)cc3C2)CC1` reads “inactive”; that for `Fc1ccc(OCc2nn3c(Cn4nnc5ccccc54)nnc3s2)cc1`, “inactive”; that for `CN(C)S(=O)(=O)c1ccc(NC(=O)COC(=O)Cn2[nH]c(=O)c3ccccc3c2=O)cc1`, “inactive”.
`Cc1csc(NC(=O)C2CCN(S(=O)(=O)c3ccccc3)CC2)n1`: the Potency entry is “inactive”.
As for `CSc1ccccc1N1CCN(CCCCCC(=O)NC2CCCc3ccccc32)CC1` (centres undefined), the entry is “inactive”.
The result for `CCN(C(=O)Nc1cccc2ccccc12)c1ccccc1` reads “inactive”; that for `CSc1ncnc2c1ncn2CC(=O)C1CCC2C3CCC4=CC(=O)CCC4(C)C3CCC12C` (centres undefined), 11.2 µM (active); that for `Cc1c(-c2cccc(NC(=O)C(C)(C)C)c2)nc2ncccn12`, “inactive”.
As for `CCOc1ccc(/C=C(\C#N)c2nc3ccccc3c(=O)[nH]2)cc1OC`, the entry is “inactive”; as for `OC(CN=c1sc2ccccc2n1CC(O)COc1ccccc1)COc1ccccc1` (centres undefined), 20 µM (active); as for `COc1ccc(N2CCN(C3=NS(=O)(=O)C(c4cccc(Br)c4)=C3C)CC2)cc1`, “inactive”.
`CCCNC(=O)c1ccc(Cn2c(SCC(N)=O)nc3ccccc3c2=O)cc1`: the Potency result was “inactive”.
As for `Cc1ccccc1-c1nc(CS(=O)(=O)CC(=O)Nc2cc(Cl)cc(Cl)c2)c(C)o1`, the entry is “inactive”.
The result for `CC(=O)OCC(=O)C1CCC2C3CCC4=CC(=O)CC[C@@]4(C)C3CC[C@]12C` (some centres undefined) reads “inactive”; that for `COc1ccc(Oc2ncc3nc(C)c(=O)n(-c4ccccc4)c3n2)cc1`, “inactive”; that for `CC(C)[C@H](CO)Nc1nc(Nc2cc(N)cc(Cl)c2)c2ncn(C(C)C)c2n1`, “inactive”.
With `O=C1Oc2ccccc2C(=O)/C1=C/c1ccccc1O`, the Potency was 28.2 µM (active).
The result for `O=C(c1ccncc1)N1CCC2(CCN(Cc3cc(C(F)(F)F)cc(C(F)(F)F)c3)CC2)CC1` reads “inactive”; that for `CCOc1ccc(NC(=O)CC2C(=O)N(c3cccc(OC)c3)C(=O)N2C2CCCCC2)cc1` (centres undefined), “inactive”; that for `O=C(CSc1ncc(CO)n1Cc1ccc(Cl)cc1)NCc1ccc(F)cc1`, “inactive”.
The result for `COc1cc(/C=C/C(=O)N2CCc3ccccc3C2)cc(OC)c1OC` reads “inactive”.
As for `CCN(C(=O)c1sc2cc(OC)ccc2c1Cl)c1ccccc1`, the entry is “inactive”; as for `CC(C)c1cnc(NC(=O)Cc2ccccc2)s1`, “inactive”; as for `CCNc1ccc(C(=O)OCC(=O)N2c3ccccc3NC(=O)C2(C)C)cc1[N+](=O)[O-]`, 20 µM (active).
For the compound `COCCn1c(=O)c(-c2ccc(OC)cc2)nc2cnc(Oc3cccc(Cl)c3)nc21`, the Potency entry was “inactive”.
The result for `CC1=C/C(=N\OS(=O)(=O)c2ccccc2)C=CC1=O` reads 15.8 µM (active); that for `COc1ccc(C(=O)N2CCC3(CCCN(C(c4ccccc4)c4ccccc4)C3)CC2)cc1`, “inactive”.
The result for `Cc1cc(C)n(CC(C)NCc2c(C(=O)N3CCOCC3)nc3c(C)cccn23)n1` (centres undefined) reads “inactive”.
`CC1(C)CC(N2CCN(C(c3ccccc3)c3ccccc3)CC2)=CC(=[N+]2CCCCC2)C1`: the Potency was 2.82 µM (active).
As for `O=c1c(O)c(Br)ccc2c(Br)c(O)c(O)c(O)c12`, the entry is “inactive”; as for `CCn1c2ccccc2c2nnc(SCC(=O)O)nc21`, “inactive”.
The result for `CC(=O)Nc1ccc(S(=O)(=O)N2CCN(c3ccc([N+](=O)[O-])c(NCCN4CCOCC4)c3)CC2)cc1` reads “inactive”; that for `COc1ccc2[nH]cc(CCNc3ncnc4ccc(-c5ccc(C(=O)N(C)C)cc5)cc34)c2c1`, “inactive”.
For `Cc1ccccc1-c1nc(N(C)Cc2ccco2)c2ccccc2n1`, the Potency result is “inactive”.
The result for `COc1ccc(N)cc1NC(=O)CN1CCOCC1` reads “inactive”.
With `COc1ccc(CCCOC(Cn2ccnc2)c2ccc(OC)cc2)cc1` (centres undefined), the Potency result was “inactive”.
For the compound `O=C(c1cc(C(F)(F)F)cc(C(F)(F)F)c1)N1CCC2(CCCN(Cc3ccncc3)C2)CC1`, the Potency entry is “inactive”.
The result for `COc1ccc(C23NCCN2C(=O)c2ccccc23)cc1` (centres undefined) reads “inactive”; that for `COc1cccc(Cn2c(=O)c(-c3ccccc3)nc3cnc(OC)nc32)c1`, “inactive”.
As for `CCc1nn(CC(=O)Nc2cc(C)cc(C)c2)c(=O)c2cc3sccc3n12`, the Potency result was “inactive”.
The result for `COc1cc(=O)n2c(c1C(=O)NC(C)c1ccco1)CCN(C(=O)c1cn3ccc(C)cc3n1)CC2` (centres undefined) reads “inactive”.
The result for `CCc1ccccc1NC(=O)Cn1c(=O)n(CC2CCC(C(=O)NCCc3ccccc3)CC2)c(=O)c2ccccc21` (centres undefined) reads “inactive”.
As for `O=C(CSc1c2c(nc3ccc(Cl)cc13)CCCC2)NCc1ccco1`, the figure is 25.1 µM (active).
As for `Cc1ccc(S(=O)(=O)c2cn(Cc3ccccc3)c3cc(N4CCCC4)c(F)cc3c2=O)c(C)c1`, the Potency entry was “inactive”.
The result for `OC[C@@H]1CN(Cc2ccc(-c3ccccc3)cc2)C[C@H](n2cnc3c(NC4CCCC4)ncnc32)O1` reads 15.8 µM (active); that for `COCCN1CCN(C(=O)c2sc3ncnc(NCC4CCCO4)c3c2C)CC1` (centres undefined), “inactive”; that for `CCS(=O)(=O)N(C)[C@@H]1c2cc(C#N)ccc2OC(C)(C)[C@H]1O`, “inactive”.
On to `COc1ccc(N2CCN(C(=O)CSc3nnc4ncccn34)CC2)cc1`, for which the Potency entry is “inactive”.
